# Data taken from PubChem BioAssay (NCATS).
# A number with no mark means an inactive call. Records with an inconclusive call do not appear. This is one part of the list. Active and inactive are the calls of the source. Unless noted, the call rests on the fitted dose curve; in most records, active means well fitted curve in the direction sought with a large enough effect; inconclusive means small, poorly fitted or top-dose-only effect, or another doubt; inactive means no such curve, though single readings can be large; an effect the other way counts as inactive or inconclusive.
# Legend:
# [1] = qHTS assay for small molecule agonists of the antioxidant response element (ARE) signaling pathway (AID 651741; active means well fitted activation curve with a large enough effect in the signal ratio; the % refers to the signal ratio; further: potency means the concentration at half of the fitted maximal effect; on activation: % of control where 0% means no effect)
# How it was run: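 Beta-lactamase reporter expression driven by the antioxidant response element in HepG2 cells was detected by fluorescence with LiveBLAzer B/G FRET substrate (2 h, room temperature) following 16 h compound treatment at 37 C.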
# [2] = qHTS Assay for Identifying Gametocytocidal Compounds (AID 743244); further: potency means the concentration at half of the fitted maximal effect;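 on max response: on the % scale 0 is the no-effect control and ±100 the full control effect; actives lower the fluorescent signal which means gametocytes are killed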; details: P. falciparum 3D7 stage III-V gametocytes, alamarBlue, 72 h; max response: stronger effect = lower value
# How it was run: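 Stage III-V P. falciparum 3D7 gametocytes, 20,000 per well, were exposed to compounds for 72 h at 37C, 5% CO2. AlamarBlue was then added for 24 h and viability was read as fluorescence at Ex 525/Em 598 nm.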
# [3] = qHTS assay for environmental chemicals that activate the Aryl hydrocarbon Receptor (AhR) signaling pathway (AID 651777); details: 1A2-DRE human hepatoma cells, luciferase, 24 h; activation: stronger effect = higher value; further: % of control where 0% means no effect; nearly all actives have a fitted effect of over 15% in size
# How it was run: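 Measured luciferase activity, read 30 min after One-Glo addition at room temperature, from human hepatoma cells bearing a dioxin response element–CYP1A2 promoter reporter and exposed to compound for 24 hr at 37 C.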
# [4] = target: Peroxisome proliferator-activated receptor alpha (Homo sapiens) (UniProt Q07869); assay: qHTS assay for small molecule agonists of the peroxisome proliferator-activated receptor alpha (PPARalpha) signaling pathway (AID 651778); details: PathHunter PPARalpha complementation, chemiluminescence, 6 h; max response: stronger effect = higher value; further: % of control where 0% means no effect
# Sequence of Peroxisome proliferator-activated receptor alpha (Homo sapiens) (Q07869 whole entry, looked up): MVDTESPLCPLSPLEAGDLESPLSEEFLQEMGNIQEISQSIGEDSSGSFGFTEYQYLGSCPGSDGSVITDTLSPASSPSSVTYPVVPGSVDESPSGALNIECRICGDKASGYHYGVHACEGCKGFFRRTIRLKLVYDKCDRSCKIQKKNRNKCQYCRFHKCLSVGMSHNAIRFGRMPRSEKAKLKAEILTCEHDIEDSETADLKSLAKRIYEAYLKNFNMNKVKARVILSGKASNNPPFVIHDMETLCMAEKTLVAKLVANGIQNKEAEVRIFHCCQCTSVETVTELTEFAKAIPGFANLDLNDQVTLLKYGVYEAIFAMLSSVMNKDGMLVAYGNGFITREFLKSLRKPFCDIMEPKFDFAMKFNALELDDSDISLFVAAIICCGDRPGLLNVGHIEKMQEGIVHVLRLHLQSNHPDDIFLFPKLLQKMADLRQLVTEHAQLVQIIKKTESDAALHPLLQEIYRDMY
# How it was run: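 Cells plated at 2,000/well and held overnight at 37 C, 5% CO2, then compound added by pin tool for 6 hr; after PathHunter detection reagent and 60 min at room temperature, chemiluminescence from enzyme complementation was read.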
# [5] = qHTS assay for small molecule agonists of the antioxidant response element (ARE) signaling pathway measured by Nrf2-dependant transcriptional activity - cell viability counter screen (AID 720653; active means well fitted curve in the direction sought with a large enough effect in the repeat runs; an effect the other way counts as inactive or inconclusive; further: potency means the concentration at half of the fitted maximal effect); details: ARE-bla HepG2 viability, CellTiter-Glo ATP luminescence, 16 h; max response: stronger effect = lower value
# How it was run: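 ARE-bla HepG2 cells (2,000/well) rested 5 hrs at 37C/5% CO2, then exposed to compounds in DMSO for 16 hrs. Viability was read in the same wells as intracellular ATP by luminescence, 30 min at room temperature after reagent addition.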
# [6] = qHTS assay for cell viability of the p53RE-bla HCT-116 cell line (AID 743292); further: potency means the concentration at half of the fitted maximal effect; nearly all actives have a fitted effect of over 55% in size
# How it was run: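 Intracellular ATP of p53RE-bla HCT-116 cells measured by luciferase luminescence following 16 h compound incubation at 37 C; DMSO-only wells served as vehicle controls.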
# [7] = qHTS assay for small molecule agonists of the antioxidant response element (ARE) signaling pathway measured by Nrf2-dependant transcriptional activity (AID 720636; active means well fitted curve in the direction sought with a large enough effect in the repeat runs; an effect the other way counts as inactive or inconclusive; further: potency means the concentration at half of the fitted maximal effect; on activation: % of control where 0% means no effect)
# How it was run: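 In HepG2 cells engineered with an Nrf2-responsive luciferase gene, ARE induction was quantified as luminescence after 16 hr compound treatment at 37 C.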
# [8] = qHTS assay for cell viability of HEK293 cells (AID 743288); details: ATP luminescence (CellTiter-Glo), 18 h; max response: stronger effect = lower value; further: potency means the concentration at half of the fitted maximal effect; nearly all actives have a fitted effect of over 50% in size
# How it was run: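 Readout is luciferase-coupled ATP content (CellTiter-Glo luminescence, 30 min room temperature) as a measure of metabolically competent cells. Parental HEK293 cells were plated 5 h or more before compound addition, then treated 18 h at 37 C.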
# [9] = target: Luciferin 4-monooxygenase (Photinus pyralis) (UniProt P08659); assay: Biochemical firefly luciferase enzyme assay for NPC (AID 624030);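 further: purified P. pyralis luciferase at 10 nM with luciferin and ATP substrate; series mostly up to about 59 µM; 0% = DMSO and -100% = full luciferase inhibition by PTC124 control; nearly all actives have a fitted effect of over 70% in size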
# Sequence of Luciferin 4-monooxygenase (Photinus pyralis) (P08659 whole entry, looked up): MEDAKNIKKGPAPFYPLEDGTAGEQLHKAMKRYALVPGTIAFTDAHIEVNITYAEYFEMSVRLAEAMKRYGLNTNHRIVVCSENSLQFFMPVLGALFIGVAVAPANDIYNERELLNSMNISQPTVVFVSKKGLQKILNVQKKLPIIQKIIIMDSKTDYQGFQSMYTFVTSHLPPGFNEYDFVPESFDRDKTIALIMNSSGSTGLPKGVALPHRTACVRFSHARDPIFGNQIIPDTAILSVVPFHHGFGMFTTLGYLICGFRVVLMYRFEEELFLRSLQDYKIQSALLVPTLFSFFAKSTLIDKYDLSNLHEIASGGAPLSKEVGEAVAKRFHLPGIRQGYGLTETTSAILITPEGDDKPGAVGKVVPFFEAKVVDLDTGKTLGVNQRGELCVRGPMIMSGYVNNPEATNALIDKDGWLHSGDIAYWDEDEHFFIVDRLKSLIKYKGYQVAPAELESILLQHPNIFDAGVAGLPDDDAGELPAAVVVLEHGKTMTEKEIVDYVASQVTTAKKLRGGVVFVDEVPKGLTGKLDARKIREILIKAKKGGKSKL
# How it was run: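 Counter-screen for direct inhibition of the luciferase enzyme by approved-drug library compounds, run at 10 nM enzyme in 50 mM Tris acetate (final). Luminescence was read within 5 min of enzyme-buffer addition and normalized to PTC124 versus DMSO (0%).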
# [10] = target: Tumor susceptibility gene 101 protein (Homo sapiens) (UniProt Q99816); assay: qHTS Assay for Iinhibitors of HIV-1 Budding by Blocking the Interaction of PTAP/TSG101: Hit Validation (AID 651600); further: on the % scale 0 is the no-effect control and ±100 the full control effect; nearly all actives have a fitted effect of over 70% in size
# Sequence of Tumor susceptibility gene 101 protein (Homo sapiens) (Q99816 whole entry, looked up, the tested form may be a part): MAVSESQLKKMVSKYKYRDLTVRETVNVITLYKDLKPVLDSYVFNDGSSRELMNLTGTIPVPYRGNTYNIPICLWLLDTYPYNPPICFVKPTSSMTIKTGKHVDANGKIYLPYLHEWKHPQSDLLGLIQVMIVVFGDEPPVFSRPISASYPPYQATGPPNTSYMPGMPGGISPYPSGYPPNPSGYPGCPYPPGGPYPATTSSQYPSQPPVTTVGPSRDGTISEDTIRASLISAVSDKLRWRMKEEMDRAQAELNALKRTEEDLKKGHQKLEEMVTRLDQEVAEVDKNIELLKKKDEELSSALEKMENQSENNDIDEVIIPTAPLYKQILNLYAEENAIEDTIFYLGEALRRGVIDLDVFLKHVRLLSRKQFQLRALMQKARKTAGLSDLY
# How it was run: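 FITC-PTAP peptide (50 nM final) binding to Tsg101 binding domain (10 uM final) was measured by polarization after 20 min at r.t. with compounds, in 10 mM HEPES pH 7.5 buffer with 0.15 M NaCl and 0.01% Tween 20.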
# [11] = S16 Schwann cell PMP22 intronic element firefly luciferase assay (AID 624032); further: potency means the concentration at half of the fitted maximal effect; nearly all actives have a fitted effect of over 30% in size
# How it was run: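 Rat S16 Schwann cells stably carrying a PMP22 intronic element-driven Fluc reporter were seeded overnight, then exposed to compounds for 24 h at 37 °C. Luminescence was normalized to PTC124 (positive control) and DMSO (0% activity).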
# [12] = qHTS assay for small molecule activators of the human pregnane X receptor (PXR) signaling pathway (AID 720659; call rule not given here; further: 0% is about no effect)
# [13] = qHTS screen for small molecules that inhibit ELG1-dependent DNA repair: Hit Confirmation in Cell-Based Luciferin Assay (AID 624247); details: cell-free firefly luciferase luminescence counter-screen, ViewLux; further: potency means the concentration at half of the fitted maximal effect
# How it was run: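 Order of addition is substrate reagent → compound (or DMSO) → luciferase, with luminescence as readout.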
# [14] = target: ATPase family AAA domain-containing protein 5 (Homo sapiens) (UniProt Q96QE3); assay: HTS assay for small molecules that inhibit ELG1-dependent DNA repair in human embryonic kidney (HEK293T) cells expressing luciferase-tagged ELG1: Hit Confirmation (AID 624248); details: HEK293T ELG1-luciferase levels, luminescence; cells co-treated with 5-fluorouridine; further: potency means the concentration at half of the fitted maximal effect; nearly all actives have a fitted effect of over 55% in size
# Sequence of ATPase family AAA domain-containing protein 5 (Homo sapiens) (Q96QE3 whole entry, looked up, the tested form may be a part): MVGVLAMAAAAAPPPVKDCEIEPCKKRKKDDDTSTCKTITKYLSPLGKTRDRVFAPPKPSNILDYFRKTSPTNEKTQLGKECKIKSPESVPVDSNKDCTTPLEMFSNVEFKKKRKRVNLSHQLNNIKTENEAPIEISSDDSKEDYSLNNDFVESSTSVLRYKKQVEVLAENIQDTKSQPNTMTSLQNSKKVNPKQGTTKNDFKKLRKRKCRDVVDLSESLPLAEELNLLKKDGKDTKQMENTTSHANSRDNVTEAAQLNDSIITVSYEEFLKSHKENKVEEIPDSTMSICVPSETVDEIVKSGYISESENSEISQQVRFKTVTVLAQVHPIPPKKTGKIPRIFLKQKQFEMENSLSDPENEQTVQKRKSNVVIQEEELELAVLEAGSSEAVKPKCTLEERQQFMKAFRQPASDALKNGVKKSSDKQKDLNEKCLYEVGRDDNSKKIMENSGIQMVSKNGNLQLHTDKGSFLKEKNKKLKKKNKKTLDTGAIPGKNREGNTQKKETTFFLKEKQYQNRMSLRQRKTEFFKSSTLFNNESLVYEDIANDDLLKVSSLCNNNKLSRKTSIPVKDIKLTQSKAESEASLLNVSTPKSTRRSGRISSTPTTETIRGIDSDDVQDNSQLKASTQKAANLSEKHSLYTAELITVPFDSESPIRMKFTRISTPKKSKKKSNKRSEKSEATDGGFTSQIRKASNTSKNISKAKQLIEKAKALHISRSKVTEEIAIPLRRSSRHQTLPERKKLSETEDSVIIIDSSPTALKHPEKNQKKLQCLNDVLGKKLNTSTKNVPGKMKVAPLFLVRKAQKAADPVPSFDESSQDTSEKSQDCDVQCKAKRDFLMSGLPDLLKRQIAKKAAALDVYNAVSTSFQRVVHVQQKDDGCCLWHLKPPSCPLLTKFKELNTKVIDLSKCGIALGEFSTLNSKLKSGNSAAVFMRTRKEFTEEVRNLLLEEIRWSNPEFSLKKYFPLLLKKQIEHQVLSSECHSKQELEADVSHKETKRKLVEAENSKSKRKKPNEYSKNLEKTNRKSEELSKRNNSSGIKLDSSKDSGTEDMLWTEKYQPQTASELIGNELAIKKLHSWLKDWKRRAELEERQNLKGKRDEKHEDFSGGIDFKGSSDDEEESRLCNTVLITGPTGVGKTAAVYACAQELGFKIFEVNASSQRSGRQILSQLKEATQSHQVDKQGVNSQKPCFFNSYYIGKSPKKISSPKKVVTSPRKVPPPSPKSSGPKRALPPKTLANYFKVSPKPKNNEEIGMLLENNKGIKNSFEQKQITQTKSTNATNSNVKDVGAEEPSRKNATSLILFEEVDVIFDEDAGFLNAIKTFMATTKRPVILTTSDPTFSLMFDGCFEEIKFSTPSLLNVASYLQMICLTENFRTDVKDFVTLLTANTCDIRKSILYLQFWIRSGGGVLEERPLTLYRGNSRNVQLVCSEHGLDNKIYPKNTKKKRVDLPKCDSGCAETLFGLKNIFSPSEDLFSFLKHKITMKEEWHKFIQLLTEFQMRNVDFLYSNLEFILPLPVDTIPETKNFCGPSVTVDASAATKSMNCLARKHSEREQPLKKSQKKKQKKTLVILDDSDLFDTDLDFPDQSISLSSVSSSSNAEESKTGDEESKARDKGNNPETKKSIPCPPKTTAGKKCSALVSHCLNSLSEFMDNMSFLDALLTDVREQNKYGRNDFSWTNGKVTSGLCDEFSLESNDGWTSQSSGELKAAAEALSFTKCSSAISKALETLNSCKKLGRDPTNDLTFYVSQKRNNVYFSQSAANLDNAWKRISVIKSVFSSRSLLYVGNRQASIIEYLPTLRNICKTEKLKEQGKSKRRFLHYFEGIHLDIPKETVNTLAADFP
# How it was run: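 Cells (2,000/well) received 5-Fluorouridine plus pin-transferred compound or DMSO and were incubated 16 hr at 37 °C, 5% CO2. Luciferase activity was read by ONE-Glo luminescence after 30 min at room temperature; inhibitors suppress the signal.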
# [15] = target: ATPase family AAA domain-containing protein 5 (Homo sapiens) (UniProt Q96QE3); assay: qHTS screen for small molecules that inhibit ELG1-dependent DNA repair in human embryonic kidney (HEK293T) cells expressing luciferase-tagged ELG1: Hit Confirmation using MMS Stimulated ELG1 (AID 624249); details: HEK293T luciferase-tagged ELG1 level; further: potency means the concentration at half of the fitted maximal effect; nearly all actives have a fitted effect of over 60% in size
# How it was run: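 Luminescence from luciferase-tagged ELG1 measured 16 h after pin-tool compound transfer into HEK293T cells stimulated with 10 µM MMS (final). Compounds lowering luciferase signal counted as inhibitors of ELG1 response.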
# [16] = qHTS screen for small molecules that inhibit ELG1-dependent DNA repair: Hit Confirmation with MMS Viability (AID 624251); details: Cell viability with MMS;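 further: ELG1-luc HEK293T cells co-treated with 10 µM MMS; potency means the concentration at half of the fitted maximal effect; nearly all actives have a fitted effect of over 60% in size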
# How it was run: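 Sixteen hours of compound exposure with MMS at 10 µM final preceded a CellTiter-Glo viability readout in ELG1-luciferase HEK293T cells, which were dosed about 5 h after seeding.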
smiles,measurement,setting,value
O=C(O)CN(CCN(CC(=O)O)CC(=O)O)CC(=O)O,Potency,[1],inactive
same,max response,[2],12.5%
CCC[CH2][Sn]([CH2]CCC)([CH2]CCC)[O]C(=O)c1ccccc1,activation,[3],-10.5%
same,max response,[4],-0.767%
same,Potency,[5],3.98 µM (active)
same,Potency,[6],6.31 µM (active)
CC[C@H](C)[C@H]1O[C@]2(C=C[C@@H]1C)C[C@@H]1C[C@@H](C/C=C(\C)[C@@H](O[C@H]3C[C@H](OC)[C@@H](O[C@H]4C[C@H](OC)[C@@H](NC)[C@H](C)O4)[C@H](C)O3)[C@@H](C)/C=C/C=C3\CO[C@@H]4[C@H](O)C(C)=C[C@@H](C(=O)O1)[C@]34O)O2,activation,[3],-12%
same,max response,[4],4.77%
same,Potency,[7],inactive
same,Potency,[5],25.1 µM (active)
same,Potency,[8],50.1 µM (active)
same,Potency,[6],28.2 µM (active)
ClC[C@H]1CO1 (tested in a mixture with another compound),Potency,[9],inactive
CC(C)C[C@H]1C(=O)N2CCC[C@H]2[C@]2(O)O[C@](NC(=O)[C@@H]3C=C4c5cccc6[nH]cc(c56)C[C@H]4N(C)C3)(C(C)C)C(=O)N12,Potency,[10],inactive
CN1CC[C@]23c4c5ccc(O)c4OC2C(O)CCC3[C@H]1C5 (stereo not given in full),Potency,[9],inactive
CC1OC(OC2C(O)CC(OC3C(O)CC(OC4CCC5(C)C(CCC6C5CCC5(C)C(C7=CC(=O)OC7)CCC65O)C4)OC3C)OC2C)CC(O)C1O (stereo not given),Potency,[11],10.2 µM (active)
[Cl][Sn]([c]1ccccc1)([c]1ccccc1)[c]1ccccc1,Potency,[1],0.486 µM (active)
same,activation,[3],-11.4%
same,max response,[4],-6.19%
same,Potency,[7],0.486 µM (active)
same,Potency,[5],0.891 µM (active)
same,Potency,[8],2.82 µM (active)
same,Potency,[6],7.94 µM (active)
same,outcome,[12],inactive
C[C@H]1[C@@H]2Cc3ccc(O)cc3[C@]1(C)CCN2CCc1ccccc1,Potency,[9],inactive
CC(=O)[O][Sn]([c]1ccccc1)([c]1ccccc1)[c]1ccccc1,Potency,[13],1.99 µM (active)
same,Potency,[14],1.58 µM (active)
same,Potency,[15],0.281 µM (active)
same,Potency,[16],0.281 µM (active)
COC12CC[C@@]3(C[C@@H]1C(C)(O)C(C)(C)C)[C@H]1Cc4ccc(O)c5c4[C@@]3(CCN1CC1CC1)[C@H]2O5 (stereo not given in full),Potency,[2],31.6 µM (active)
